Source: PubChem BioAssay (NCATS)
Results filed as inconclusive are left out. A number with no mark means an inactive call. Active and inactive are the calls of the source. The call rests on the fitted dose curve; in most records, active means well fitted inhibition curve with a large enough effect; inconclusive means small, poorly fitted or top-dose-only effect; inactive means flat fitted curve, though single readings scatter.

What follows are compounds tested on MKL-2 (assay: qHTS assay to identify novel small-molecules to repurpose for Merkel cell carcinoma treatment (AID 1296009; further: nearly all actives have a fitted effect of over 60% in size)). Settings: MCC and control cell lines, CellTiter-Glo viability, 72 h; series mostly up to 46 µM; activity change, negative = cytotoxicity: at the top concentration.
Outline: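 After compound transfer in DMSO, plates were kept 72 hr at 37 degree celsius. Luminescent ATP signal from CellTiter-Glo served as viability measure, normalized against DMSO and no-cell controls.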
On the % scale 0 is the no-effect control and ±100 the full control effect; potency means the concentration at half of the fitted maximal effect.

With `Cc1cc(N)c2cc(NC(=O)Nc3ccc4nc(C)cc(N)c4c3)ccc2n1` as the compound, how does the “activity change, negative = cytotoxicity” value read?
Its value is -14.6%.

`CCCCCCC[N+](CC)(CC)CCCCc1ccc(Cl)cc1` was tested. Which Potency did it give?
The Potency was 237 nM (active).

How did the Potency turn out when `C[n+]1c2cc(N)ccc2cc2ccc(N)cc21` (tested in a mixture with another compound) was run?
The Potency was 750 nM (active).

`COc1ccc(OC)c(C(O)CNC(=O)CN)c1` (stereo unspecified) was tested. Which “activity change, negative = cytotoxicity” value did it give?
Its value is 14.2%.

How did the “activity change, negative = cytotoxicity” value turn out when `Cc1c(C(C)C)c(=O)n(-c2ccccc2)n1C` was run?
Its value is 4.67%.

With `N[C@H](Cc1c[nH]c2ccccc12)C(=O)O` as the compound, how does the “activity change, negative = cytotoxicity” value read?
Its value is -18.6%.

How did the “activity change, negative = cytotoxicity” value turn out when `O=C(Nc1ccc(Oc2ccc(Cl)cc2)c(Cl)c1)c1cc(I)cc(I)c1O` was run?
Its value is 19.3%.

How did the Potency turn out when `CN(C)C(=S)SC(=S)N(C)C` was run?
The Potency was 3350 nM (active).

With `CCOc1ccc2nc3cc(N)ccc3c(N)c2c1` as the compound, how does the Potency read?
The Potency was 2990 nM (active).

How did the “activity change, negative = cytotoxicity” value turn out when `CCC(C(=O)OCCN(CC)CC)c1ccccc1` (stereo unspecified) was run?
The value was 6.54%.

How did the “activity change, negative = cytotoxicity” value turn out when `CCCN1CCCC[C@H]1C(=O)Nc1c(C)cccc1C` was run?
The value was 14.3%.

Which “activity change, negative = cytotoxicity” value does the source give for `COc1cc(-c2ccc(=O)[nH]n2)ccc1OC(F)F` here?
The value was -15.6%.

For `Oc1ccc(O)cc1`, which Potency is on record?
Its Potency is 4730 nM (active).

How did the Potency turn out when `CN1CCCC(CC2c3ccccc3Sc3ccccc32)C1` (stereo unspecified) was run?
Its Potency is 23700 nM (active).

For `OC[C@H]1O[C@@H](n2cnc3c(=S)nc[nH]c32)[C@H](O)[C@@H]1O`, which “activity change, negative = cytotoxicity” value is on record?
The value was -4.78%.

How did the Potency turn out when `O=c1c(-c2ccccc2)c1-c1ccccc1` was run?
Its Potency is 13300 nM (active).

How did the Potency turn out when `CC(C)(C)CC(C)(C)c1ccc(OCCOCC[N+](C)(C)Cc2ccccc2)cc1` was run?
Its Potency is 944 nM (active).

How did the “activity change, negative = cytotoxicity” value turn out when `CO/N=C1\CN(c2nc3c(cc2F)c(=O)c(C(=O)O)cn3C2CC2)CC1CN` (stereo unspecified) was run?
The value was -22%.

With `C/C=C(/C(=C/C)c1ccc(O)cc1)c1ccc(O)cc1` as the compound, how does the “activity change, negative = cytotoxicity” value read?
The value was -25.2%.

How did the Potency turn out when `CCCSS/C(CCO)=C(\C)N(C=O)Cc1cnc(C)nc1N` was run?
Its Potency is 6680 nM (active).

`CCCCCCCCCCCCCCCC[N+](C)(C)CC` was tested. Which Potency did it give?
Its Potency is 47.3 nM (active).

With `CC(=O)Oc1ccc(C(c2ccc(OC(C)=O)cc2)c2ccccn2)cc1` as the compound, how does the “activity change, negative = cytotoxicity” value read?
The value was -1%.

For `CCCCCCCCCCCCCCCC[N+](C)(C)CCN(Cc1ccc(OC)cc1)c1ncccn1`, which Potency is on record?
Its Potency is 2370 nM (active).

For `Cc1ccc(O)c2ncccc12`, which Potency is on record?
Its Potency is 8410 nM (active).

How did the “activity change, negative = cytotoxicity” value turn out when `Cc1c(C)n(CCN(C)C)c2ccc(C(=O)OCCN(C)C)cc12` was run?
Its value is -18%.

With `Oc1c(I)cc(Cl)c2cccnc12` as the compound, how does the Potency read?
Its Potency is 7500 nM (active).

For `CC1=C(C(=O)O)N2C(=O)[C@@H](NC(=O)[C@H](N)c3ccc(O)cc3)[C@H]2SC1`, which “activity change, negative = cytotoxicity” value is on record?
The value was -14.4%.

How did the Potency turn out when `Nc1ccc(C(=O)Nc2ccccc2N)cc1` was run?
Its Potency is 5960 nM (active).

Which “activity change, negative = cytotoxicity” value does the source give for `Cc1ccccc1C(=O)Nc1ccc(C(=O)N2CCCC(N(C)C)c3ccccc32)cc1` (stereo unspecified) here?
Its value is -23%.

For `CCCCC(CC)CN=C(N)NC(N)=NCCCCCCN=C(N)NC(N)=NCC(CC)CCCC` (stereo unspecified), which Potency is on record?
Its Potency is 1880 nM (active).

`CN(C/C=C/c1ccccc1)Cc1cccc2ccccc12` was tested. Which “activity change, negative = cytotoxicity” value did it give?
Its value is -27.6%.

For `C=C(CC)C(=O)c1ccc(OCC(=O)O)c(Cl)c1Cl`, which Potency is on record?
Its Potency is 15000 nM (active).

How did the “activity change, negative = cytotoxicity” value turn out when `O=C1OC(c2ccc(O)cc2)(c2ccc(O)cc2)c2ccccc21` was run?
The value was 14.5%.

How did the Potency turn out when `COc1cc(C=C2CCC/C(=C\c3ccc(O)c(OC)c3)C2=O)ccc1O` was run?
The Potency was 2990 nM (active).

With `NC(=NCCCCCCN=C(N)/N=C(\N)Nc1ccc(Cl)cc1)/N=C(\N)Nc1ccc(Cl)cc1` as the compound, how does the Potency read?
Its Potency is 2990 nM (active).

For `COc1cccc2c1C(=O)c1c(O)c3c(c(O)c1C2=O)C[C@@](O)(C(C)=O)C[C@@H]3O[C@H]1C[C@H](N)[C@H](O)[C@H](C)O1`, which Potency is on record?
The Potency was 10.6 nM (active).
